{"source": "ChEMBL document CHEMBL1157539", "about": "“Thousands of chemical starting points for antimalarial lead identification” (Nature, 2010)", "data": [{"tested_on": "HepG2", "assay": "GSK_TCMDC: Percent inhibition of human HepG2 cell line. Test compounds present at 10uM.", "assay_type": "functional", "units": {"Inhibition": "%"}, "values": [{"smiles": "CC(C)[C@H](NC(=O)c1c(CN2CCC(N3CCCCC3)CC2)c(-c2ccccc2)nc2cc(O)ccc12)c1ccccc1", "Inhibition": 10}, {"smiles": "COc1ccc2c(c1)OC(C)(C)CC2=NOS(=O)(=O)c1ccc(C)cc1", "Inhibition": 10}, {"smiles": "COC(=O)c1cccc(CNCc2ccc(-c3ccc(-c4nc5cc(F)ccc5[nH]4)cc3)cc2)c1.O=C(O)C(F)(F)F", "Inhibition": 8}, {"smiles": "Cc1cc(C)n(Cc2ccc(C(=O)NCC3CCCCC3)cc2)n1", "Inhibition": 0}, {"smiles": "COc1cc2c(OC)cccc2cc1CNCCCCCCNCc1cc2cccc(OC)c2cc1OC.CS(=O)(=O)O", "Inhibition": 59}, {"smiles": "CCN(CC)CCNc1ccnc2[nH]c3ccc(I)cc3c12", "Inhibition": 14}, {"smiles": "Cc1cc(NCCC(=O)NCCOc2ccccc2)nc(Nc2ccccc2)n1.O=C(O)C(F)(F)F", "Inhibition": 26}, {"smiles": "C=C1C[C@@H](n2cnc3c(NC(=O)c4ccccc4)ncnc32)[C@@H](F)[C@@H]1OC(c1ccccc1)(c1ccccc1)c1ccccc1", "Inhibition": 16}, {"smiles": "CC(C)(CNCc1ccccc1)c1nc(-c2ccc(Cl)c(O)c2)c(-c2ccncc2)[nH]1.Cl", "Inhibition": 77}, {"smiles": "O=C(/C=C/c1cccc(Cl)c1)N1CCC(C(O)CN2CCC3(CC2)CN(C(=O)/C=C/c2cccc(Cl)c2)c2ccccc23)CC1", "note": "(stereo not given)", "Inhibition": 34}]}]}
